Data: the supplement of paper PMC9801561
± gives the standard deviation of the averaged measurements.

Experiments:
[1] = tested on: Escherichia coli Nissle 1917; test: area under OmniLog respiration curve over 48 h (OmniLog units x h); higher = more growth / nutrient utilisation; extreme values may be limits of the assay; conditions: incubation: 48 h, 37 °C
[2] = tested on: Escherichia coli Nissle 1917; test: DuctApe activity index of respiration/growth curve (0 no growth to 9 maximum) (index 0-9); higher = more growth / nutrient utilisation, active = 3 or more; extreme values may be limits of the assay; conditions: incubation: 48 h, 37 °C
[3] = nutrient role: sole phosphorus source (pyruvate carbon)
[4] = nutrient role: sole nitrogen source (pyruvate carbon)
[5] = nutrient role: C-Source, alcohol
[6] = nutrient role: C-Source, carboxylic acid
[7] = nutrient role: C-Source, carbohydrate
[8] = nutrient role: sole sulfur source (pyruvate carbon)
[9] = nutrient role: N-Source, inorganic
[10] = nutrient role: C-Source, amino acid
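Wherever DuctApe activity index of respiration/growth curve (0 no growth to 9 maximum) is given: biolog PM4 phosphorus and sulfur plates, tetrazolium violet dye reduction read in the OmniLog every 15 min, kinetic curves scored by DuctApe, each plate run in triplicate.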

Structure (SMILES): O=C(O)C(CO)OP(=O)(O)O [D-2-Phospho-Glyceric acid]
- area under OmniLog respiration curve [1, 3]: 9640 ± 700
- DuctApe activity index [2, 3]: 9 (active)

Structure (SMILES): CSCC[C@H](N)C(=O)N[C@@H](C)C(=O)O
- area under OmniLog respiration curve [1, 4]: 6410 ± 1200
- DuctApe activity index [2, 4]: 7 (active)

Structure (SMILES): O=C(O)[C@H](O)[C@@H](O)[C@H](O)[C@H](O)COP(=O)(O)O [6-Phospho-Gluconic acid]
- area under OmniLog respiration curve [1, 3]: 9360 ± 510
- DuctApe activity index [2, 3]: 9 (active)

Structure (SMILES): CC(=O)C(C)=O [2,3-Butanedione]
- area under OmniLog respiration curve [1, 5]: 19 ± 14
- DuctApe activity index [2, 5]: 0 (inactive)

Structure (SMILES): CC(O)CO (configuration not stated) [1,2-Propanediol]
- area under OmniLog respiration curve [1, 5]: 123 ± 100
- DuctApe activity index [2, 5]: 1.33 (inactive)

Structure (SMILES): COC(=O)[C@@H](C)O [D-Lactic acid Methyl Ester]
- area under OmniLog respiration curve ([1]; nutrient role: C-Source, ester): 7990 ± 370
- DuctApe activity index ([2]; nutrient role: C-Source, ester): 8 (active)

Structure (SMILES): CCCCCCCCCC(=O)O [Capric acid]
- area under OmniLog respiration curve [1, 6]: 14.2 ± 6.8
- DuctApe activity index [2, 6]: 0 (inactive)

Structure (SMILES): OC[C@H]1O[C@H](O[C@H]2O[C@H](CO)[C@@H](O)[C@H](O)[C@H]2O)[C@H](O)[C@@H](O)[C@@H]1O [D-Trehalose]
- area under OmniLog respiration curve [1, 7]: 8920 ± 460
- DuctApe activity index [2, 7]: 8.67 (active)

Structure (SMILES): OCC(O)C(O)C(O)CO (configuration not stated) [Adonitol]
- area under OmniLog respiration curve [1, 7]: 2610 ± 350
- DuctApe activity index [2, 7]: 5 (active)

Structure (SMILES): O=C(O)CC(CC(=O)O)C(=O)O [Tricarballylic acid]
- area under OmniLog respiration curve [1, 6]: 5.51 ± 1.4
- DuctApe activity index [2, 6]: 0 (inactive)

Structure (SMILES): OC[C@@H](O)[C@@H](O[C@H]1O[C@H](CO)[C@@H](O)[C@H](O)[C@H]1O)[C@H](O)[C@@H](O)CO [Maltitol]
- area under OmniLog respiration curve [1, 7]: 4.72
- DuctApe activity index [2, 7]: 0 (inactive)

Structure (SMILES): O=C(O)C(O)COP(=O)(O)O [D-3-Phospho-Glyceric acid]
- area under OmniLog respiration curve [1, 3]: 9300 ± 690
- DuctApe activity index [2, 3]: 8.67 (active)

Structure (SMILES): N[C@@H](CSC[C@H](N)C(=O)O)C(=O)O [Lanthionine]
- area under OmniLog respiration curve [1, 8]: 7490 ± 330
- DuctApe activity index [2, 8]: 8 (active)

Structure (SMILES): C[C@H](N)C(=O)N[C@@H](Cc1cnc[nH]1)C(=O)O
- area under OmniLog respiration curve [1, 4]: 6900 ± 1400
- DuctApe activity index [2, 4]: 7.67 (active)

Structure (SMILES): N [Ammonia]
- area under OmniLog respiration curve [1, 9]: 8190 ± 1000
- DuctApe activity index [2, 9]: 8.33 (active)

Structure (SMILES): O=P(O)(O)OC[C@H]1OC(O)C[C@@H](O)[C@@H]1O (stereo partly drawn) [2-Deoxy-D-Glucose 6-Phosphate]
- area under OmniLog respiration curve [1, 3]: 4.72
- DuctApe activity index [2, 3]: 0 (inactive)

Structure (SMILES): CO[C@@H]1O[C@H](CO)[C@@H](O)[C@H](O)[C@H]1O [b-Methyl-D-Glucoside]
- area under OmniLog respiration curve [1, 7]: 6700 ± 470
- DuctApe activity index [2, 7]: 7.33 (active)

Structure (SMILES): C=C(OP(=O)(O)O)C(=O)O [Phosphoenol Pyruvate]
- area under OmniLog respiration curve [1, 3]: 9270 ± 480
- DuctApe activity index [2, 3]: 9 (active)

Structure (SMILES): N[C@@H](CS(=O)O)C(=O)O [L-Cysteine Sulfinic acid]
- area under OmniLog respiration curve [1, 8]: 7460 ± 360
- DuctApe activity index [2, 8]: 7.67 (active)

Structure (SMILES): CO[C@H]1O[C@H](CO)[C@@H](O)[C@H](O)[C@H]1O [a-Methyl-D-Glucoside]
- area under OmniLog respiration curve [1, 7]: 4.72
- DuctApe activity index [2, 7]: 0 (inactive)

Structure (SMILES): COC(=O)C(C)=O [Methylpyruvate]
- area under OmniLog respiration curve ([1]; nutrient role: C-Source, ester): 8530 ± 550
- DuctApe activity index ([2]; nutrient role: C-Source, ester): 8.33 (active)

Structure (SMILES): NC(CCSCC(N)C(=O)O)C(=O)O (configuration not stated) [Cystathionine]
- area under OmniLog respiration curve [1, 8]: 4100 ± 130
- DuctApe activity index [2, 8]: 6 (active)

Structure (SMILES): CO[C@H]1O[C@H](CO)[C@H](O)[C@H](O)[C@H]1O [a-Methyl-D-Galactoside]
- area under OmniLog respiration curve [1, 7]: 8070 ± 460
- DuctApe activity index [2, 7]: 8 (active)

Structure (SMILES): OC[C@@H](O)[C@@H](O)[C@H](O)[C@@H](O)CO [D-Sorbitol]
- area under OmniLog respiration curve [1, 7]: 8340 ± 910
- DuctApe activity index [2, 7]: 8.33 (active)

Structure (SMILES): OC[C@H]1OC(O)[C@H](O)[C@@H](O)[C@H]1O (stereo partly drawn) [D-Galactose]
- area under OmniLog respiration curve [1, 7]: 7350 ± 520
- DuctApe activity index [2, 7]: 7.67 (active)

Structure (SMILES): O=C(CO)[C@@H](O)[C@H](O)[C@H](O)CO[C@H]1O[C@H](CO)[C@@H](O)[C@H](O)[C@H]1O [Palatinose]
- area under OmniLog respiration curve [1, 7]: 174 ± 160
- DuctApe activity index [2, 7]: 0 (inactive)

Structure (SMILES): CC1OC(O)C(O)C(O)C1O [L-Fucose]
- area under OmniLog respiration curve [1, 7]: 7650 ± 700
- DuctApe activity index [2, 7]: 7.67 (active)

Structure (SMILES): O=C(O)[C@@H]1C[C@@H](O)CN1 [Hydroxy-L-Proline]
- area under OmniLog respiration curve [1, 10]: 94.1 ± 78
- DuctApe activity index [2, 10]: 0 (inactive)

Structure (SMILES): OC[C@@]12OC[C@@H](O1)[C@@H](O)[C@@H](O)[C@@H]2O [Sedoheptulosan]
- area under OmniLog respiration curve [1, 7]: 201 ± 160
- DuctApe activity index [2, 7]: 1.33 (inactive)

Structure (SMILES): O=P(O)(O)O [Phosphate]
- area under OmniLog respiration curve [1, 3]: 9750 ± 430
- DuctApe activity index [2, 3]: 9 (active)

Structure (SMILES): CCCCS(=O)(=O)O [Butane Sulfonic acid]
- area under OmniLog respiration curve [1, 8]: 7820 ± 190
- DuctApe activity index [2, 8]: 8 (active)

Structure (SMILES): OC[C@H](O)C(O)[C@@H](O)CO [L-Arabitol]
- area under OmniLog respiration curve [1, 7]: 4.72
- DuctApe activity index [2, 7]: 0 (inactive)

Structure (SMILES): OC1OC[C@@H](O)[C@@H](O)[C@@H]1O (stereo partly drawn) [D-Arabinose]
- area under OmniLog respiration curve [1, 7]: 2440 ± 230
- DuctApe activity index [2, 7]: 4 (active)

Structure (SMILES): Nc1cc[nH]c(=O)n1 [Cytosine]
- area under OmniLog respiration curve [1, 4]: 5890 ± 1100
- DuctApe activity index [2, 4]: 7 (active)

Structure (SMILES): O=P1(O)OP(=O)(O)OP(=O)(O)O1 [Trimetaphosphate]
- area under OmniLog respiration curve [1, 3]: 9730 ± 800
- DuctApe activity index [2, 3]: 9 (active)

Structure (SMILES): Nc1[nH]cnc2ncnc1-2 [Adenine]
- area under OmniLog respiration curve [1, 4]: 5810 ± 860
- DuctApe activity index [2, 4]: 6.67 (active)

Structure (SMILES): O=c1ccn(C2OC(COP(=O)(O)O)C(O)C2O)c(=O)[nH]1 (configuration not stated) [Uridine 5`-Monophosphate]
- area under OmniLog respiration curve [1, 3]: 8960 ± 820
- DuctApe activity index [2, 3]: 8.67 (active)

Structure (SMILES): O=C(O)C[C@H](O)C(=O)O [L-Malic acid]
- area under OmniLog respiration curve [1, 6]: 8910 ± 230
- DuctApe activity index [2, 6]: 8.67 (active)

Structure (SMILES): O=C[C@@H](O)[C@H](O[C@@H]1O[C@H](CO)[C@H](O)[C@H](O)[C@H]1O)[C@H](O)CO [3-O-b-D-Galactopyranosyl-D-Arabinose]
- area under OmniLog respiration curve [1, 7]: 8530 ± 550
- DuctApe activity index [2, 7]: 8.33 (active)

Structure (SMILES): C[C@@H]1OC(O)[C@H](O)[C@H](O)[C@H]1O (stereo partly drawn) [L-Rhamnose]
- area under OmniLog respiration curve [1, 7]: 6960 ± 610
- DuctApe activity index [2, 7]: 7.33 (active)

Structure (SMILES): CSCC[C@@H](N)C(=O)O [D-Methionine]
- area under OmniLog respiration curve [1, 8]: 4590 ± 230
- DuctApe activity index [2, 8]: 6.33 (active)

Structure (SMILES): N[C@H](CCC(=O)O)C(=O)O [D-Glutamic acid]
- area under OmniLog respiration curve [1, 4]: 57.1 ± 89
- DuctApe activity index [2, 4]: 0.667 (inactive)

Structure (SMILES): O=C(O)Cc1ccc(O)cc1 [p-Hydroxyphenyl Acetic acid]
- area under OmniLog respiration curve [1, 6]: 40.5 ± 54
- DuctApe activity index [2, 6]: 0 (inactive)

Structure (SMILES): CC(=O)N[C@H]1[C@H]([C@H](O)[C@H](O)CO)OC(O)(C(=O)O)C[C@@H]1O (some centres not stated) [N-Acetyl-Neuraminic acid]
- area under OmniLog respiration curve [1, 6]: 6140 ± 840
- DuctApe activity index [2, 6]: 7 (active)

Structure (SMILES): NCCN [Ethylenediamine]
- area under OmniLog respiration curve [1, 4]: 4.72
- DuctApe activity index [2, 4]: 0 (inactive)

Structure (SMILES): N[C@@H](C(=O)O)[C@@H](O)[C@H](O)[C@H](O)CO [D-Glucosaminic acid]
- area under OmniLog respiration curve [1, 6]: 1010 ± 670
- DuctApe activity index [2, 6]: 2 (inactive)
